# Results from PubChem BioAssay AID1851 (National Center for Advancing Translational Sciences (NCATS), 2009).
# Hit rate of the full screen: of about 16,000 compounds, about 5,700 (36%) were called active. Another 24% or so got no clear call; they are omitted. The list shows a part of the results. A number with no mark means an inactive call. The call rests on the fitted dose curve; in most records, active means well fitted curve in the direction sought with a large enough effect; inconclusive means small, poorly fitted or top-dose-only effect, or effect the other way; inactive means no such curve, though single readings can be large or run the other way.
# Target: Cytochrome P450 1A2 (Homo sapiens) (UniProt P05177)
# Sequence (P05177 whole entry, looked up): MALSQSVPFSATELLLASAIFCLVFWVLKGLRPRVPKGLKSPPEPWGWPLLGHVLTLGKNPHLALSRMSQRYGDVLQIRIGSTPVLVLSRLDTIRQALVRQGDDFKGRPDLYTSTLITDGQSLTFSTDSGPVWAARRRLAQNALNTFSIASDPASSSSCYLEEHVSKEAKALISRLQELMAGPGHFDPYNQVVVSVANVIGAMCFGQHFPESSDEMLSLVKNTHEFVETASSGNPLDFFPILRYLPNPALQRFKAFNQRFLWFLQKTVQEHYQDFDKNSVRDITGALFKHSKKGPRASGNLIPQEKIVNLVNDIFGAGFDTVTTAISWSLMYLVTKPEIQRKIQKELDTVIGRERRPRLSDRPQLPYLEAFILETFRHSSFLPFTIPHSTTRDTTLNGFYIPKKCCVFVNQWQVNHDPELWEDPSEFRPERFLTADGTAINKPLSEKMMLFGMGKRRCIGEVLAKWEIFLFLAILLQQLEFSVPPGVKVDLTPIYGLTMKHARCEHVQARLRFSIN
# Assay: Cytochrome panel assay with activity outcomes
# Conditions: recombinant CYP, pro-luciferin dealkylation, luminescence, p450-cyp1a2; series mostly up to 57.1 µM; activity, negative = inhibition: at the top concentration
# On the % scale 0 is the no-effect control and ±100 the full control effect.
SMILES,"activity, negative = inhibition",AC50
CCCCOc1ccc(CC(=O)NO)cc1,–,1.58 µM (active)
CCOC(=O)N/N=C/c1ccccc1F,–,6.31 µM (active)
C/C(=N\NC(=O)CSCc1ccc(Cl)cc1)c1ccc2c(c1)OCCO2,–,7.94 µM (active)
O=C(c1cc(C(F)(F)F)cc(C(F)(F)F)c1)N1CCC[C@@]2(CCN(Cc3ccncc3)C2)C1,–,12.6 µM (active)
CCC[C@@H]1C[C@@]1(CCC)C(NS(=O)(=O)c1cccc2cccnc12)c1ccc(Cl)cc1 (some centres not stated),-12.8%,–
COc1ccc2[nH]c3cc4c(=O)c5cc(OC)ccc5[nH]c4cc3c(=O)c2c1,-6.02% [at 2.29 µM],–
CC(C)(C)NC(=O)CSC(=Nc1ccc(F)cc1)NC#N,–,2.51 µM (active)
CCCc1nnc(SCC(=O)N2CCCC(C)C2)n1CC1CCCO1 (configuration not stated),7.21%,–
Cc1ccc(C)c(-n2c(Cc3cc(=O)[nH]c(=O)[nH]3)nnc2SCC(=O)NCC2CCCO2)c1 (configuration not stated),-2.07%,–
COc1ccc(C)cc1NC(=O)CCC(=O)Nc1nnc(C(F)(F)F)s1,-6.76%,–
COC(=O)C1CC1C(NC(=O)[C@H]1CCCCN1)c1ccccc1 (some centres not stated),-23.3%,–
CCC/C=C(\CCC)C(NS(=O)(=O)c1cccs1)c1ccc(C(=O)OC)cc1 (configuration not stated),–,12.6 µM (active)
CCC(=O)Nc1ccc2c(c1)C(=O)c1ccccc1C2=O,–,0.316 µM (active)
CCC(NC(=O)Nc1cc(OC)c(OC)c(OC)c1)(C(F)(F)F)C(F)(F)F,-26.6%,–
Cc1ccc(C(=O)NC(=S)Nc2ccc3c(c2)OCCO3)c(C)c1,–,7.08 µM (active)
Cc1ccc(S(=O)(=O)N(CCCN2CCCC2=O)Cc2cc3c(C)ccc(C)c3[nH]c2=O)cc1,-21%,–
Cc1ccc2nc(-c3ccc(NC(=O)Cc4cccs4)cc3)[nH]c2c1,–,0.631 µM (active)
S=C1N(c2ccccc2)C(c2ccc(Cl)cc2)N2CCCN12 (configuration not stated),–,4.47 µM (active)
CCn1c(SCC(=O)c2ccccc2)nnc1-c1cccs1,–,3.55 µM (active)
Cc1ccc(OC(=O)c2cccc(C(=O)Oc3ccc(C)cn3)n2)nc1,-13.6%,–
FC(F)(F)c1ccccc1-c1nc(Nc2ccncc2)c2ccccc2n1,–,10 µM (active)

SMILES,"activity, negative = inhibition",AC50
C=CCn1c(SC(C)C(=O)NCc2ccc3c(c2)OCO3)nc2scc(-c3ccccc3)c2c1=O (configuration not stated),–,10 µM (active)
CC(SCc1cn2cc(Cl)ccc2n1)C(=O)O (configuration not stated),-21.4%,–
COc1ccc(O[C@H]2C=C[C@@H](c3ccccc3)O[C@@H]2CO/N=C\[C@@H](C)[C@H](OCc2ccccc2)C(C)C)cc1,-3.11% [at 11.4 µM],–
C[C@@H](N)[C@@H](C)Cc1ccccc1,-20% [at 11.4 µM],–
CC(C)Oc1ccc2c(=O)c3cc(C(=O)O)ccc3oc2c1,-20.5%,–
CC(C)CSC[C@@H]1O[C@H](n2cnc3c(N)nccc32)[C@H](O)[C@@H]1O,3.41% [at 11.4 µM],–
O=C1OCC(c2ccccc2)=C1c1ccc(S(=O)(=O)N2CCOCC2)s1,–,25.1 µM (active)
Cc1cccc(NC(=O)CSc2nnnn2C)n1,–,14.1 µM (active)
CS(=O)(=O)N1CCC2(CC1)CN(c1ccncc1)C2,-0.451%,–
COc1cccc(-c2[nH]nc3c2C(c2ccsc2)C(C#N)=C(N)O3)c1 (configuration not stated),–,1.12 µM (active)
CCCN1C(=O)C(NC(C)=O)c2cc(OC)ccc21 (configuration not stated),–,7.08 µM (active)
CCCn1cnc2c(SCc3ccc(Cl)cc3)nc(N)nc21,–,1.26 µM (active)
CCc1cc(C(c2ccccc2OC)N2CCOCC2)c(NC(=O)c2ccccc2)s1 (configuration not stated),-23.9%,–
NCCCS(=O)(=O)O,-4.72%,–
C[C@]12CC[C@H]3c4ccc(O)cc4CC[C@@H]3[C@H]1C/C(=N/O)[C@H]2O,-12.7% [at 11.4 µM],–
O=C(CCNc1cccc(Cl)c1)c1cccs1,–,10 µM (active)
COc1ccc(COC(=O)N/N=C2/C[C@@H](O)[C@@H](O)[C@@H]3[C@H]4C(=O)N(c5ccc(F)cc5F)C(=O)[C@@H]4CC[C@H]23)cc1,-6.28% [at 11.4 µM],–
O=C(O)c1ccc(C(=O)Nc2cccc3ccccc23)c(C(=O)O)c1,-6.15% [at 2.29 µM],–
CN(C)c1ncc2nc(CCc3ccccc3)c(=O)n(-c3ccccc3)c2n1,–,0.794 µM (active)
O=C(c1cccc(F)c1)N1CCC[C@@]2(CCN(C(c3ccccc3)c3ccccc3)C2)C1,-0.977%,–
CCCNC(=O)OC[C@@H]1O[C@H](CCO/N=C\c2ccc(C(=O)N3[C@H](c4ccc(C)cc4)[C@@H](C)CC[C@H]3C(=O)OC)cc2)C=C[C@@H]1Oc1ccc(OC)cc1,-5.52% [at 11.4 µM],–

SMILES,"activity, negative = inhibition",AC50
CCOC(=O)CCN1C(=O)[C@H]2[C@H]3[C@H](O)[C@H](O)C/C(=N/OCC(C)C)[C@H]3CC[C@@H]2C1=O,-11.8% [at 11.4 µM],–
Nc1ccc(S(=O)(=O)NCCS(=O)(=O)O)cc1,-3.14% [at 2.29 µM],–
Cc1ccc(NC(=O)Cn2nc([N+](=O)[O-])c(Br)c2C)cc1C,–,12.6 µM (active)
O[C@@H](c1cc([C@@]23C[C@H]4CC[C@@H]2C[C@H](C4)C3)nc2c(Cl)cc(Cl)cc12)[C@@H]1CCCCN1,-10.5% [at 2.29 µM],–
CCOC(=O)Cc1csc(NC(=O)CCCCCN2C(=O)c3ccccc3C2=O)n1,–,1.78 µM (active)
O=C(Nc1ccc(-n2nncc2-c2ccco2)cc1)c1cc2ccccc2oc1=O,-14.2%,–
CC(C)OCCCN1C(=O)c2ccccc2C1C(=O)NC1CCCCC1 (configuration not stated),-5.24%,–
COc1cccc(Nc2ncc3nc(-c4ccccc4)c(=O)n(C)c3n2)c1,–,3.16 µM (active)
COc1ccc(NC(=O)c2ncn[nH]2)cc1,–,11.2 µM (active)
Cc1cccc(CNc2ncncc2-c2ccccc2Cl)c1,–,3.16 µM (active)
O=[N+]([O-])C1=CC=C2C(=NC3(CCCCC3)N2O)C1=NC1CCCCC1,–,10 µM (active)
Cn1ncc([N+](=O)[O-])c1C(=O)Nc1ccc2c(c1)OCCO2,–,1.26 µM (active)
COc1ccc(NC(=O)OC(C)C)cc1,–,11.2 µM (active)
CC(=O)c1cccc(NC=C2C(=O)OC3(CCCCC3)OC2=O)c1,–,3.55 µM (active)
CC1=NN(c2ccccc2)C(=O)/C1=C\N1CC(C)OC(C)C1 (configuration not stated),-23.7%,–
O=C(O)Cc1cc2ccccc2nc1C(=O)O,-19.6%,–
O=C(Nc1cccc(C(F)(F)F)c1)c1n[nH]c(Cn2cncn2)n1,–,0.126 µM (active)
CC1CC(C)CN(CCCNC(=O)C2CCCN(c3nnc(N4CCCC4=O)s3)C2)C1 (configuration not stated),-3.41%,–
O=[N+]([O-])c1cc(/C=N/O)ccc1SCc1ccccc1,–,0.891 µM (active)
COC(=O)c1ccccc1NC(=O)C1CCN(C(=O)c2ccc(OC)cc2)CC1,-10.6%,–
